Experimental data reported in PubChem BioAssay (Tox21).
“And” between values parts separate entries of the source, which are not always exact repeats. Equal values may be shown once. Inconclusive results are not listed. Some structures have more than one record in an assay (separate samples or runs), and their calls can disagree. The source made the active and inactive calls. Unless noted, calls come from the whole dose curve.

Key:
[1] = biological target: Progesterone receptor (Homo sapiens) (UniProt P06401); experiment: qHTS assay to identify small molecule agonists of the progesterone receptor (PR) signaling pathway (AID 1346784); note: nearly all actives have a fitted effect of over 30% in size; note: potency is the fitted concentration of half-maximal effect
Summary of the method: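 The screen uses PR-UAS-bla HEK 293T cells in charcoal-stripped serum (2%). Compounds are applied for 16 hr at 37C after a 6 hr pre-incubation, and reporter activity is detected with a FRET beta-lactamase substrate after 2 hr at room temperature.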

[2] = biological target: Progesterone receptor (Homo sapiens) (UniProt P06401); experiment: qHTS assay to identify small molecule antagonists of the progesterone receptor (PR) signaling pathway (AID 1346795; active = well fitted inhibition curve with a large enough effect in the signal ratio in the repeat runs, not every such curve was filed as active; the % refers to the signal ratio; note: potency is the fitted concentration of half-maximal effect)
Summary of the method: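 After 6 hr plating at 37C in 2% stripped-serum medium, PR-UAS-bla HEK293T cells got compounds, then 1 nM R5020. Sixteen hours later, LiveBLAzer substrate was applied for 2 hr at room temperature and fluorescence was recorded.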

[3] = qHTS assay to identify small molecule agonists of the progesterone receptor (PR) signaling pathway - cell viability counter screen (AID 1346799); note: nearly all actives have a fitted effect of over 45% in size; note: potency is the fitted concentration of half-maximal effect
Summary of the method: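 Viability was scored by ATP luminescence (CellTiter-Glo, 30 min, room temperature) in the same wells used for the reporter readout, after 16 hr compound exposure of PR-UAS-bla HEK293T cells.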

[4] = qHTS assay to identify small molecule antagonists of the TGF-beta/Smad signaling pathway - cell viability counter screen (AID 1346824; active = well fitted curve in the direction sought with a large enough effect in the repeat runs; an effect the other way counts as inactive or inconclusive; note: nearly all actives have a fitted effect of over 50% in size; note: potency is the fitted concentration of half-maximal effect)
Summary of the method: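 Cytotoxicity counter-screen run in the same wells as the beta-lactamase Smad reporter read: CellTiter-Glo luminescence after 30 min at room temperature. HEK 293T SBE-bla cells had 5 hr compound exposure at 37 C with TGF-beta1 (0.25 ng/mL stock).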

[5] = qHTS assay to identify small molecule agonists of the TGF-beta/Smad signaling pathway (AID 1346859; active = well fitted activation curve with a large enough effect in the signal ratio in the repeat runs, not every such curve was filed as active; the % refers to the signal ratio; note: series mostly up to about 77 µM)
Summary of the method: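 Dual-wavelength fluorescence (460/530 nm emission) quantified beta-lactamase expression under the Smad binding element in HEK 293T cells following 5 hr compound treatment at 37 C.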

[6] = biological target: Thyrotropin-releasing hormone receptor (Homo sapiens) (UniProt P34981); experiment: qHTS assay to identify small molecule antagonists of the thyrotropin-releasing hormone receptor (TRHR) signaling pathway (AID 1346877; active = well fitted inhibition curve with a large enough effect in the repeat runs, not every such curve was filed as active; note: series mostly up to about 51 µM)
Summary of the method: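 Antagonist mode: after a 5 min room-temperature compound exposure, cells were stimulated with 1 nM (final) TRH. Dye-loaded TRHR-HEK293 cells were used, and calcium-dependent fluorescence was followed for 3 min, with 15-point titrations run in triplicate.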

[7] = biological target: Thyrotropin-releasing hormone receptor (Homo sapiens) (UniProt P34981); experiment: qHTS assay to identify small molecule agonists of the thyrotropin-releasing hormone receptor (TRHR) signaling pathway (AID 1346891);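 note: HEK293 cells expressing TRHR with calcium dye readout; series mostly up to about 58 µM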
Summary of the method: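 Kinetic fluorescence (3 min, 1 s intervals) reported intracellular calcium after compound transfer onto TRHR-Hek293 cells pre-loaded with dye for 2 h at 37 °C.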

[8] = Human pregnane X receptor (PXR) small molecule agonists, qHTS cell viability counter screen (AID 1346977; active = well fitted curve in the direction sought with a large enough effect in the repeat runs; an effect the other way counts as inactive or inconclusive; note: nearly all actives have a fitted effect of over 50% in size; note: potency is the fitted concentration of half-maximal effect)
Summary of the method: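 HepG2 cells stably carrying the PXR-Luc reporter are cultured with 5% charcoal-stripped FBS and treated with compounds for 24hr. CellTiter-Fluor is added at 23hr and fluorescence is read after 1hr.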

[9] = qHTS assay to identify small molecule agonists of the TGF-beta/Smad signaling pathway - cell viability counter screen (AID 1346829; active = well fitted curve in the direction sought with a large enough effect in the repeat runs; an effect the other way counts as inactive or inconclusive; note: nearly all actives have a fitted effect of over 45% in size; note: potency is the fitted concentration of half-maximal effect)
Summary of the method: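 In parallel with the Smad reporter read, viability of HEK 293T cells stably carrying SBE-bla is quantified by ATP luminescence following 5 hr compound treatment.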

[10] = qHTS assay to identify small molecule antagonists of the progesterone receptor (PR) signaling pathway - cell viability counter screen (AID 1346798; active = well fitted curve in the direction sought with a large enough effect in the repeat runs; an effect the other way counts as inactive or inconclusive; note: nearly all actives have a fitted effect of over 50% in size; note: potency is the fitted concentration of half-maximal effect)
Summary of the method: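 Viability was determined by ATP-based luminescence (CellTiter-Glo) in PR-UAS-bla HEK293T cells cultured in 2% charcoal-stripped serum and incubated 16 hr with compounds under R5020 stimulation.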

Measured: Potency

Progesterone receptor (Homo sapiens), sequence (P06401 whole entry, looked up): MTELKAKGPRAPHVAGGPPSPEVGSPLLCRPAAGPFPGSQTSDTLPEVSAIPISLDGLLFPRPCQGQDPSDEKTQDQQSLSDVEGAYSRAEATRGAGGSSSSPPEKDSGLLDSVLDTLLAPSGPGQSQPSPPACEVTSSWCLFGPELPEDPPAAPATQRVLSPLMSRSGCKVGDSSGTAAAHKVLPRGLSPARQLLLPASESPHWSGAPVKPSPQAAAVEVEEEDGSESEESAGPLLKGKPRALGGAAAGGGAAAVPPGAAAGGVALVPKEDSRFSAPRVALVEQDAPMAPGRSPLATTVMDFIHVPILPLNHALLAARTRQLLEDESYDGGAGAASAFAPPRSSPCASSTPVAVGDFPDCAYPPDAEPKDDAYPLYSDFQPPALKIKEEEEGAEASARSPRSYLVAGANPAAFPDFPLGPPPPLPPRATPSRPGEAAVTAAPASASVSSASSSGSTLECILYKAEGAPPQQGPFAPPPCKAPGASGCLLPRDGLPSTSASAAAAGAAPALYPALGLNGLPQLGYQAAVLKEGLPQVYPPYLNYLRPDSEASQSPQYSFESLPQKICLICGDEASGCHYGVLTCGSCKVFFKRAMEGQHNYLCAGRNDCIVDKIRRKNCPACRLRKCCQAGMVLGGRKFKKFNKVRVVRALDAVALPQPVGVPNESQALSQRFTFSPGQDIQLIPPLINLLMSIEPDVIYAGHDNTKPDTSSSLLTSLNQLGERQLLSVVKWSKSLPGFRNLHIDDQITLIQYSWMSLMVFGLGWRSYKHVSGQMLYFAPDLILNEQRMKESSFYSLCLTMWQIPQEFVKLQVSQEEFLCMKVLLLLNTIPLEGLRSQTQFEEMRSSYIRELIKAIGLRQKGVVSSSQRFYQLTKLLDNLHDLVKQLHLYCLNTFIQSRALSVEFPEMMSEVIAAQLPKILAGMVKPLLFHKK
Thyrotropin-releasing hormone receptor (Homo sapiens), sequence (P34981 whole entry, looked up): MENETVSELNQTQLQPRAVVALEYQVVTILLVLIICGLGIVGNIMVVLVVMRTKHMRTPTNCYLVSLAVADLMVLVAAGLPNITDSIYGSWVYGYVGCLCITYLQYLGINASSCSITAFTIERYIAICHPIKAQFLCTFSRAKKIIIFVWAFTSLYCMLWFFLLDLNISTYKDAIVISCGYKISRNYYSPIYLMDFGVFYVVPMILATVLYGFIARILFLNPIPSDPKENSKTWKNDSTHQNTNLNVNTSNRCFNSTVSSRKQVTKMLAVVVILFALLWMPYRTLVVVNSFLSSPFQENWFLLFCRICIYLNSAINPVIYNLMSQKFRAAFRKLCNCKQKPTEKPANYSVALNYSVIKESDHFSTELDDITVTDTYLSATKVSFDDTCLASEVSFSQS

O=C1NS(=O)(=O)c2ccccc21
inactive: [1] | [2] | [3] | [4] | [5] | [6] | [7] | [8]

Cc1ncc([N+](=O)[O-])n1CCO
inactive: [1] | [2] | [3] | [4] | [5] | [6] | [7] | [8]

CC(=O)C(=O)O
inactive: [1] | [2] | [4] | [9] | [5] | [8]
inactive and 34.4 µM (active): [3]

CCCCNC(=O)NS(=O)(=O)c1ccc(C)cc1
inactive: [1] | [2] | [3] | [4] | [5] | [6] | [7] | [8]

O=C(O)c1ccccc1
inactive and 596 nM (active): [1]
inactive: [2] | [3] | [4] | [5] | [8]

CN(N=O)C(=O)N[C@@H]1[C@@H](O)[C@H](O)[C@@H](CO)O[C@@H]1O
inactive: [1] | [2] | [3] | [4] | [9] | [5] | [6] | [7] | [8]

Cc1cn([C@H]2C=C[C@@H](CO)O2)c(=O)[nH]c1=O
inactive: [1] | [2] | [3] | [4] | [5] | [8]

Cc1ncc([N+](=O)[O-])n1C
inactive: [1] | [2] | [3] | [4] | [9] | [5] | [6] | [7] | [8]

CCCc1cc(=O)[nH]c(=S)[nH]1
inactive: [1] | [2] | [3] | [4] | [5] | [6] | [7] | [8]

CN1CCC[C@H]1c1cccnc1
inactive: [1] | [2] | [3] | [4] | [5] | [6] | [7] | [8]

C=CCc1ccc(O)c(OC)c1
inactive: [1] | [2] | [3] | [4] | [9] | [5] | [6] | [7] | [8]

Cc1ccc(S(=O)(=O)O)cc1
inactive: [1] | [2] | [3] | [4] | [5] | [8]

C/C=C/C=C/C(=O)O
inactive: [1] | [2] | [3] | [4] | [9] | [5] | [6] | [7] | [8]

CCCCOC(=O)c1ccc(O)cc1
active: [2] 27.6 µM and 27.3 µM and 26.6 µM
inactive: [1] | [3] | [4] | [5] | [6] | [7] | [8]

CC1(C)S[C@@H]2[C@H](NC(=O)[C@H](N)c3ccccc3)C(=O)N2[C@H]1C(=O)O
inactive: [1] | [2] | [3] | [4] | [9] | [5] | [8]

CCOc1ccc(NC(C)=O)cc1
inactive: [1] | [2] | [3] | [4] | [5] | [6] | [7] | [8]

NC1CCCCC1
inactive: [1] | [2] | [3] | [4] | [5] | [6] | [7] | [8]

F[B-](F)(F)F
inactive: [1] | [2] | [3] | [4] | [9] | [5] | [6] | [7] | [8]

O=c1[nH]cnc2c1ncn2[C@H]1CC[C@@H](CO)O1
inactive: [1] | [2] | [3] | [4] | [9] | [5] | [8]

C1CCC(C(CC2CCCCN2)C2CCCCC2)CC1 (stereo not given)
active: [2] 29.8 µM | [3] 23.7 µM | [4] 26.8 µM | [9] 26.8 µM | [8] 26.6 µM
inactive: [1]

CN1CCc2cccc3c2[C@H]1Cc1ccc(O)c(O)c1-3
active: [8] 43.7 µM and 18.1 µM and 29.8 µM
inactive: [1] | [10] | [4] | [5] | [6] | [7]

CN(C)C(=S)SC(=S)N(C)C
inactive: [1] | [4] | [9] | [5] | [6] | [7]
active: [10] 994 nM and 969 nM and 750 nM | [3] 2.22 µM and 1.22 µM and 266 nM | [8] 7.08 µM and 545 nM and 2.66 µM
